Here are results for 40 molecules from PubChem BioAssay (EPA / NIEHS).

SMILES strings stand for the structures. Calls of active or inactive are those of the source. The calls were made as follows: active = hit-call score of the fitted dose curve at least 0.9, where 1 is the maximum; inactive = score below 0.9.

This assay is described as follows: APR_HepG2_NuclearSize_24hr: Apredica 24-hour HepG2 Assay for Nuclear Size (AID 2282907). Conditions: high-content imaging, actives raise or lower the signal. As for the experimental part:
APR_HepG2_24hr is a cell-based, multiplexed-readout assay that uses HepG2, a human liver cell line, with measurements taken at 24 hours after chemical dosing in a 384-well plate.APR_HepG2_NuclearSize_24hr is one of 10 assay component(s) measured or calculated from the APR_HepG2_24hr assay. It is designed to make measurements of cell phenotype, a form of morphology reporter, as detected with fluorescence intensity signals by HCS Fluorescent Imaging technology.Data from the assay component APR_HepG2_NuclearSize_24hr was analyzed into 1 assay endpoint. This assay endpoint, APR_HepG2_NuclearSize_24hr, was analyzed with bidirectional fitting relative to DMSO as the negative control and baseline of activity. Using a type of morphology reporter, measures of all nuclear dna for gain or loss-of-signal activity can be used to understand the signaling at the nuclear-level. Furthermore, this assay endpoint can be referred to as a primary readout, because this assay has produced multiple assay endpoints where this one serves a signaling function. To generalize the intended target to other relatable targets, this assay endpoint is annotated to the cell morphology intended target family, where the subfamily is organelle conformation.
Cells were treated with dimethyl sulfoxide (DMSO) as a solvent control at a final concentration of 0.5% v/v or with compounds in DMSO with a resulting final DMSO concentration of 0.5% v/v. Compound treatment was done at concentrations of 0.39, 0.78, 1.56, 3.12, 6.24, 12.5, 25, 50, 100, and 200 uM in duplicate on each plate. Cells were treated with compounds for 1, 24, or 72 hr. Carbonyl […] m-chloro-phenylhydrazone (CCCP) and taxol were used as positive controls for mitochondrial function and cytoskeletal stability, respectively; DMSO served as the negative control for this experiment. Cells were fixed by the direct addition of 50 uL formaldehyde in Hank's Balanced Salt Solution (HBSS) to a final concentration of 3.7%. After incubation in the fixation medium for 30 min at room temperature (293-298 K), cells were rinsed twice with HBSS and treated with cell permeabilization buffer (16 uL of 0.5% Triton X-100) for 10 min at room temperature (293-298 K) before labeling. For mitochondrial membrane potential and mitochondrial measurements, pre-fixed cells were incubated with 50 uL of MitoTracker Red CMXRos (Invitrogen) at a concentration of 250 nM for 30 min before fixation. In the remaining cases, post-fixed cells were labeled by incubation with a multiplexed mixture of primary antibodies in HBSS for 60 min at room temperature (293-298 K) to detect immunoreactivity of c-Jun (1:500), phospho-histone H3 (1:100), phospho-histone H2A.x (1:200), p53 (1:400), alpha-tubulin (1:200) and Hoechst 33342 (2 ug/mL). Cells were labeled for multiplexed imaging on two separate plates: a) Hoechst 33342, MitoTracker Red, phospho-histone H3, and alpha-tubulin, and b) Hoechst 33342, phospho-histone H2A.x, and c-Jun. A final rinse with HBSS (50 uL) was performed before analysis. The primary and secondary antibodies for the proteins were phospho-histone H3 (rabbit anti-phospho-histone H3 and FITC-donkey anti-rabbit IgG), phospho-histone H2A.x (mouse anti-phospho-histone H2A.x and FITC-donkey anti-mouse IgG), c-Jun (rabbit anti-phospho-c-Jun and Cy3-donkey anti-rabbit IgG), p53 (sheep anti-p53 and Cy5-donkey anti-sheep IgG), alpha-tubulin (mouse anti-alpha-tubulin and Cy5-donkey anti-mouse IgG). These antibodies are available as the CellCiphr HepG2 assay kit (Millipore).Digital images of each well were captured using a Cellomics ArrayScan VTI (Thermo Scientific Cellomics) (0.8 NA objective, 0.63x optical coupler, and XF-93 filter set) at 20x magnification. The images were acquired using the autofocus feature of the ArrayScan instrument, which entails the following steps. First, the camera focuses on channel 1 (Hoechst 33342), where nuclei are identified. Second, a Z offset of 1 um is used for capturing mitochondria (MitoTracker Red). […]
As to `Cc1occc(=O)c1O`, the outcome was inactive. Same read-out and setting: in the case of `O=C1OC(c2ccc(O)cc2)(c2ccc(O)cc2)c2ccccc21` it was “inactive”. With `CC(=O)O`, the call was inactive. Turning to `CCOCCOCCO`, the molecule was classed as inactive. Consider `CN(C)CCCN1c2ccccc2Sc2ccc(Cl)cc21`, for which the AC50 was 129 µM (active). In the case of `C/C=C/c1ccc(OC)cc1`, the result was inactive.

Consider `CC(=O)OC1CC(C)OC(C)O1` (stereo not given), for which the outcome was inactive. On the same count and under the same terms, with `CC1=C(C)S(=O)(=O)CCS1(=O)=O` the entry was “inactive”; with `CCCCC(CC)COC(=O)CCCCCCCC(=O)OCC(CC)CCCC` (stereo not given), “inactive”; with `C=CCCCCCCCCCCCC`, “inactive”. Still for that read-out and setting: with `CC(C)(O)c1ccc(CNC(=O)c2cccnc2Oc2ccc(F)cc2)cc1` the entry was “inactive”; with `Cc1cc(Cc2ccc(N)c(C)c2)ccc1N`, “inactive”; with `CCCCCCCCCC[N+](C)(C)[O-]`, “inactive”. With `O=C(O)CN(CC(=O)O)CC(=O)O`, the result was inactive. The same measure, in the same setting: with `CC(COCC(C)OC(=O)c1ccccc1)OC(=O)c1ccccc1` (stereo not given) the entry was “inactive”; with `COC(=O)CCC(=O)OC`, “inactive”. Turning to `CCN(CC)CCOc1ccc(C(=C(Cl)c2ccccc2)c2ccccc2)cc1`, the AC50 was 15.7 µM (active). For the molecule `Cc1ccc(C(C)(C)C)c(O)c1`, the AC50 was 112 µM (active). As for `C=CCc1ccc(OC)c(OC)c1`, the result was inactive. As for `O=C1CCCCC1`, the call was inactive. The same measure, in the same setting: with `CC(C)COC(=O)CCCCC(=O)OCC(C)C` the entry was “inactive”; with `CC(C)OC(=O)C(C)(C)Oc1ccc(C(=O)c2ccc(Cl)cc2)cc1`, “inactive”; with `O=C1c2c(O)cccc2Cc2cccc(O)c21`, “inactive”. In the case of `OCC(CO)n1cnc(-c2ccc(F)cc2)c1-c1ccnc(Oc2ccccc2)n1`, the molecule was called inactive. The same measure, in the same setting: in the case of `COC(=O)CCCC(=O)OC` it was “inactive”; in that of `O=C1NC(=O)C(c2ccccc2)(c2ccccc2)N1`, “inactive”. In the case of `O=C(NS(=O)(=O)/C=C/c1cccs1)c1ccc(F)cc1Br`, the call was inactive. Still for that read-out and setting: with `CCCCC(CC)COP(=O)(OCC(CC)CCCC)OCC(CC)CCCC` (stereo not given) the entry was “inactive”; with `COc1ccc(C(=O)Nc2nc3ccccc3c(NCc3ccccc3)c2C#N)cc1`, “inactive”; with `NC(=Nc1ccccc1)Nc1ccccc1`, “inactive”.

For `CC(C)c1cccc(C(C)C)c1`, the outcome was inactive.

In the case of `CSc1ccc(Oc2ccc(S(N)(=O)=O)cc2CN(C)C)cc1C`, the molecule was classed as inactive.

As to `CO[C@@H]1COCC[C@@H]1N[C@@H]1CC[C@@](C(=O)N2CCc3ncc(C(F)(F)F)cc3C2)(C(C)C)C1`, the result was inactive. Same read-out and setting: in the case of `CC(=O)CC(c1ccccc1)c1c(O)c2ccccc2oc1=O` (stereo not given) it was “inactive”; in that of `c1ccc2occc2c1`, “inactive”.

On to `S=c1[nH]c2ccccc2s1`, for which the molecule was called inactive.

For the molecule `Cc1c(C)c2c(c(C)c1O)CCC(C)(COc1ccc(CC3SC(=O)NC3=O)cc1)O2` (stereo not given), the call was inactive. As to `CC(=O)OCC(COC(C)=O)OC(C)=O`, the outcome was inactive. Same read-out and setting: in the case of `Cc1cc(SC2=C(O)C[C@@](CCc3ccc(N)cc3)(C(C)C)OC2=O)c(C(C)(C)C)cc1CO` it was “inactive”; in that of `CN(C)C(=O)NC1(c2ccccc2)CCN(CC[C@@]2(c3ccc(F)c(F)c3)CN(C(=O)c3ccccc3)CCO2)CC1`, “inactive”.

The AC50 is the midpoint of the concentration-response curve, whichever way the signal moves.
